Screens from PubChem BioAssay.
Only some compounds are listed: those with a hit (about 0.88% of all), similar ones and a draw of the others.
MBNL1-CUG inh – qHTS Assay for Inhibitors of MBNL1-poly(CUG) RNA binding. Muscleblind-like protein 1 (Homo sapiens), Q9NR56. TR-FRET MBNL1-His/biotin-(CUG)12 binding, 665/545 ratio. Potency, µM (titrated, usually from 57.5 µM), usual class: inhibitors. 280,000 compounds, 0.036% hits. AID 2675, 2010; active = well fitted inhibition curve with a large enough effect in the signal ratio, with a control signal flat, not every such curve was filed as active; inconclusive = small, poorly fitted or top-dose-only effect, or effect the other way, or a change in a side signal; inactive = no such curve, though single readings can be large or run the other way; the % refers to the signal ratio
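Inhibition of protein-RNA binding appears as loss of TR-FRET between terbium anti-His antibody on MBNL1-His and streptavidin-XL665 on biotin-(CUG)12. Activity is normalized to buffer-only and uninhibited-complex controls.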
IL-2 act – qHTS of IL-2 Activators. IL-2 activation reporter assay, cell-based qHTS; stimulated with anti-CD3/CD4/CD28 beads; in transgenic mouse T cells. activation, % (series mostly up to about 46 µM). 360,000 compounds, 0.065% hits; in the data active = activation above about 50%; inconclusive = mostly about 30% to 49%
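Readout is EGFP and DsRed signal by fluorescent plate cytometry after 18 h at 37 degrees C. Transgenic mouse T cells (750/well) received compound for 60 min before bead stimulation (anti-CD3, anti-CD4, anti-CD28); memory T cells served as non-tolerant control.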
CBFb-RUNX1 inh – qHTS Assay for Compounds Blocking the Interaction Between CBF-beta and RUNX1 for the Treatment of Acute Myeloid Leukemia; AlphaScreen CBFb-His/RUNX1-biotin binding, biochemical; Potency, µM (highest dose often 59.8 µM), hits mostly inhibitors; 230,000 tested, under 10 active; AID 1477, 2009
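Compounds were screened at multiple concentrations against a preformed CBF-beta(His)/RUNX1(biotin) complex (30 nM of each) for 15 min at room temperature, followed by 90 min with nickel and streptavidin beads and AlphaScreen reading.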
TRHR PAM – qHTS for Small Molecule Agonists and Allosteric Enhancers of Human TRH Receptor: Primary Screen for Enhancers; enhancement, % at 2 µM; 360,000 compounds, 0.66% hits; TRHR cells, fluo-8 calcium fluorescence, EC20 TRH enhancement; Thyrotropin-releasing hormone receptor (Homo sapiens), P34981; in the data active = enhancement above about 30%
Target sequence (P34981 whole entry, looked up): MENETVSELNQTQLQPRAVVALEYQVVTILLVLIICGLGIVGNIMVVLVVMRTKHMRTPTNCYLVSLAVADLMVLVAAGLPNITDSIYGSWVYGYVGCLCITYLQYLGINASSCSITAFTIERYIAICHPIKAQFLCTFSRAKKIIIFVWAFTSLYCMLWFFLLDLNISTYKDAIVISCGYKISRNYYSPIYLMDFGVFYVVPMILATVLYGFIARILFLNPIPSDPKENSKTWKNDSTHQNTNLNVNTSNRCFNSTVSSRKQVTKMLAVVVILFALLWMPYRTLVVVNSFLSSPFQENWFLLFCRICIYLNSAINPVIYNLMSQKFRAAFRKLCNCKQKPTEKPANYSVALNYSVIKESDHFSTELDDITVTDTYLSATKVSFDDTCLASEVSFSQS
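Enhancer read-out: after compound pinning and an initial kinetic agonist-mode read, an EC20 of TRH (10 nM final) was injected and fluo-8 calcium signal (Ex 480/Em 530) followed at 1 s/cycle for 100 cycles in TRHR-expressing cells.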
Epigenetic derep – Quantitative High-Throughput Screen for Regulators of Epigenetic Control | murine LDR cells, GFP reporter derepression, 30 h | Potency, µM (top dose mostly 53.9 µM), usual class: activators | 280,000 compounds, 0.2% hits | AID 1865, 2009; note: nearly all actives have a fitted effect of over 60% in size
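Derepression of a silenced CMV-GFP reporter in murine LDR cells is scored by enumerating GFP-positive cells with a laser-scanning microplate cytometer after 30 hours of treatment at 37 C.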
TRHR ag – qHTS for Small Molecule Agonists and Allosteric Enhancers of Human TRH Receptor: Primary Screen for Agonists. TRHR cells, calcium flux fluo-8, FDSS agonist mode. activation, % at 2 µM. 360,000 compounds, 0.18% hits. AID 493084, 2011; in the data active = activation above about 30%
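TRHR-expressing cells loaded with fluo-8 calcium dye; 23 nL library compound pin-transferred, kinetic FDSS fluorescence (Ex 480/Em 530) recorded about 180 s for agonist-induced calcium release, before a 10 nM TRH EC20 addition for potentiator mode.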
A number is an active result; – = inactive; ? = inconclusive; · = no result shown. Unless noted, calls come from the whole dose curve; as a rule, active = well fitted curve in the direction sought with a large enough effect; inconclusive = small, poorly fitted or top-dose-only effect, or another doubt; inactive = no such curve, though single readings can be large; an effect the other way counts as inactive or inconclusive.

SMILES	MBNL1-CUG inh	IL-2 act	CBFb-RUNX1 inh	TRHR PAM	Epigenetic derep	TRHR ag
COc1ccc(N(CC(=O)Nc2cccc(OC)c2)S(=O)(=O)c2c(C)nn(C)c2C)cc1	–	–	–	–	–	–
CCC(C(=O)NCc1cc(OC)ccc1OC)n1nc(C)c2sc3ccccc3c2c1=O (stereo unspecified)	·	·	·	–	–	–
CC(C)(CCl)C(=O)Nc1ccc(OC(F)(F)F)cc1	·	–	–	–	–	–
COc1ccc(Cn2nnnc2CN(Cc2cc3ccc(C)cc3[nH]c2=O)C2CCCC2)cc1	–	54.9	–	–	–	–
COc1ccc(NC(=O)c2cc3ccccc3o2)cn1	–	–	·	41	·	–
O=C(N/N=C/c1cccnc1)c1ccccc1OCc1cccc(Br)c1	–	–	–	–	–	–
COc1ccc(NC(=O)c2ccc3c(c2)N(Cc2cccc(Cl)c2)C(=O)c2ccccc2S3(=O)=O)cc1Cl	·	·	·	–	–	–
CC(C)c1cc(=O)oc2c3c4c(cc12)CCCN4CCC3	?	–	?	–	–	–
COc1ccc(-n2nnc(C(=O)Nc3ccccc3F)c2N)cc1	·	·	·	–	?	–
CC(=O)c1ccc(NC(=O)c2ccc3c(c2)N(Cc2cccc(Cl)c2)C(=O)c2ccccc2S3(=O)=O)cc1	·	·	·	30.3	–	–
CCOC(=O)CC1COc2ccccc2N1C(=O)c1cccc([N+](=O)[O-])c1 (stereo unspecified)	–	–	·	31	·	–
O=C(Oc1ccc(Br)cc1C(=S)N1CCOCC1)c1ccc([N+](=O)[O-])cc1[N+](=O)[O-]	?	–	·	35.8	·	–
CCOC(=O)C1(Cc2ccc(Cl)cc2)CCN(C(=O)C2CCCO2)CC1 (stereo unspecified)	–	–	–	–	–	–
CCCCCCCC(O)CC(CC1CCCCC1)C(=O)NN (stereo unspecified)	·	–	–	33	–	–
CCN1/C(=C\c2ccc3cc(C)ccc3[n+]2CC)Sc2cc(C)c(C)cc21	·	–	–	–	3.2µM	–
CCC(=O)N/N=C/c1ccc(-c2ccc([N+](=O)[O-])cc2)o1	?	–	–	–	–	–
CCOc1ccccc1C(=O)N(Cc1cccs1)c1ccc(Cl)cc1	·	·	·	–	–	–
CCC(C(=O)NCCc1cc(OC)ccc1OC)n1nc(C)c2sc3ccccc3c2c1=O (stereo unspecified)	·	·	·	–	13µM	–
Cc1ccc2oc(=O)n(CC(=O)OCCC(C)C)c2c1	–	–	–	35	–	–
CC(C)C1C(=O)CC(c2ccccc2)NC1c1ccccc1 (stereo unspecified)	–	–	·	–	·	–
CC(C)[C@H](NC(=O)N1CC(=O)Nc2ccccc21)C(=O)N[C@H](C(=O)O)c1ccccc1	–	–	·	30	·	–
Cc1ccc(-c2cc(C(=O)NCc3cnn(C)c3)c3cc(Br)ccc3n2)cc1	–	–	–	–	–	–
O=C(c1nc(-c2ccc(Cl)cc2)n2c1CCCCC2)N1CCN(c2ccc(F)cc2)CC1	·	·	·	–	–	–
Cc1cccc(OCCC(=O)NCC(=O)Nc2c(C)cccc2C)c1	?	–	–	31.1	–	–
Nc1cc(=O)nc(SCC(=O)Nc2cccc(Cl)c2)n1CCc1ccccc1	·	·	·	–	–	–
CC(=O)Nc1cccc(C(=O)NCc2ccc3c(c2)CCN3C(C)=O)c1	·	·	·	–	–	–
CCCCC(O)C(=O)Nc1cc(C(F)(F)F)ccc1Cl (stereo unspecified)	·	·	·	–	·	–
CCOc1ccc(N2CC(C(=O)Nc3ccc(S(=O)(=O)Nc4ncccn4)cc3)CC2=O)cc1 (stereo unspecified)	–	–	–	32	–	–
